Among the data in PubChem BioAssay (NCI) are growth values, retold here.

SMILES strings stand for the structures. About 83,000 compounds went through this panel and 20% of them were active in at least one assay; those are over-represented in the sample as a whole.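 The endpoint reported here, percent growth, reads 100 for growth as untreated, 0 for no net growth and -100 for all cells dead.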 A number with no mark means an inactive call. The source made the active and inactive calls. The calls were made as follows: active = growth percent below 10; inactive = the rest.

The first assay relates to BT-549 breast. As to the kind of experiment: NCI-60 one-dose screen, 48 h (100 = growth as untreated, 0 = no growth, -100 = all killed). Conditions: 10 µM unless noted.
For the compound `COc1cccc(/C=C/C(=O)c2c(C)nc3ccccc3c2/C=C/c2ccc(C)cc2)c1OC`, the growth was 69.1%. The same measure, in the same setting: under `COc1ccc(S(=O)(=O)NCCNc2nccc(-c3c(-c4cccc(F)c4)nc4sccn34)n2)cc1` stands 47%. Still for that read-out and setting: under `COc1cccc(C(=O)NCCNc2cc(-c3cn(-c4ccccc4)nc3-c3cccc(OC)c3)ccn2)c1` stands 40.8%; under `CCCCOc1nc2ccccc2cc1C1CNC(=O)c2ccccc2N1` (configuration not stated), 41%; under `O=C(CCc1nnc(CN(c2ccccc2)c2ccccc2)o1)c1nc2ccccc2[nH]1`, 84.8%.

The test system of the next assay is MDA-MB-435 melanoma. The description is as above. Conditions: 10 µM unless noted.
As to `O=C1N=c2cc3c(cc2=C/C1=C/c1sc(=S)n(CCc2ccc(O)cc2)c1O)OCCO3`, the growth is 61.1%. Still for that read-out and setting: under `O=Cc1c[nH]c2ccc(-c3csc4ccccc34)cc12` stands -17.5% (active); under `O=C(Nc1ccccc1)Nc1cccc(Oc2nnc(Cl)c3ccccc23)c1`, 48.6%; under `NC(=O)c1ccc[n+]([C@@H]2O[C@H](COP(=O)([O-])OP(=O)(O)OC[C@H]3O[C@@H](n4cnc5c(N)ncnc54)[C@H](O)[C@@H]3O)[C@@H](O)[C@H]2O)c1`, 104%. Same read-out and setting: under `O=C1CCc2c(sc3[nH]c(=S)n(-c4ccc(OC(F)(F)F)cc4)c(=O)c23)C1` stands 55%; under `CC1(C)CC[C@]2(C(=O)N3CCOCC3)CC[C@]3(C)C(=CC[C@@H]4[C@@]5(C)CC[C@H](OC(=O)c6cccnc6)C(C)(C)[C@@H]5CC[C@]43C)[C@@H]2C1`, 70.2%.

With `COC(=O)[C@]12CC[C@@H](C)[C@H](C)[C@@H]1C1=CC[C@@H]3[C@@]4(C)C(C=O)=C[C@@](C)(COC(=O)c5ccco5)C4=CC[C@@]3(C)[C@]1(C)CC2`, the growth was -22.3% (active).
